PubChem BioAssay AID1159580 (chemical genetic matrix, 2015)
Out of some 5,500 compounds screened, about 2,000 (36%) were called active. Not shown: some 18% with an inconclusive outcome. Cut-off read from the data, not from the text of the source: active = normalized growth mostly below about 0.91 (no sharp cut-off); inconclusive = no clear call, values can overlap the other calls; inactive = mostly above about 0.92. The list shows a part of the results.

Assay: chemical genetic growth profiling, strain panel (AID 1159580);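 note: tested at 20 µM; growth read once vehicle control cultures reached saturation at 30 °C; 1 = growth at the plate median or of vehicle wells; lower values mean less growth of the strain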
Conditions: S. cerevisiae deletion strains, growth OD
[1] = locus YAL013W, strain DEP1, active compounds read low
[2] = locus YBR229C, strain ROT2, active compounds read low
[3] = locus YCL061C, strain MRC1, active compounds read low
[4] = locus YDL101C, strain DUN1, active compounds read low
[5] = locus YDR150W, strain NUM1, active compounds read low
[6] = locus YEL061C, strain CIN8, active compounds read low
[7] = locus YGR078C, strain PAC10, active compounds read low
[8] = locus YHR030C, strain SLT2, active compounds read low
[9] = locus YHR087W, strain rtc3, active compounds read low
[10] = locus YJR043C, strain POL32, active compounds read low
[11] = locus YJR075W, strain HOC1, active compounds read low
[12] = locus YLR039C, strain RIC1, active compounds read low
[13] = locus YLR058C, strain SHM2 (second series), active compounds read low
[14] = locus YLR085C, strain ARP6, active compounds read low
[15] = locus YLR262C, strain YPT6, active compounds read low
[16] = locus YML094W, strain GIM5, active compounds read low
[17] = locus YMR219W, strain ESC1, active compounds read low
[18] = locus YMR263W, strain SAP30, active compounds read low
[19] = locus YMR307W, strain GAS1, active compounds read low
[20] = locus YNL153C, strain GIM3, active compounds read low
[21] = locus YNL298W, strain CLA4 (second series), active compounds read low
[22] = locus YNL322C, strain KRE1, active compounds read low
[23] = locus YNR030W, strain Alg12, active compounds read low
[24] = locus YPL055C, strain LGE1, active compounds read low
[25] = locus YPL241C, strain CIN2, active compounds read low
[26] = locus YPR135W, strain CTF4, active compounds read low

Measured: normalized growth

Fc1cccc(Cl)c1Cn1nnc(N2CCCCC2)n1
active: [8] 0.444 | [14] 0.762 | [26] 0.534
inactive: [1] 0.973 | [2] 0.96 | [3] 0.977 | [4] 0.992 | [5] 1.01 | [6] 0.966 | [7] 0.946 | [9] 0.941 | locus YJL187C, strain SWE1, active compounds read low 0.969 | [10] 0.982 | [11] 0.914 | [12] 0.851 | [13] 0.969 | [15] 0.881 | [16] 0.918 | [17] 0.962 | [18] 0.976 | [19] 0.825 | [20] 0.962 | [21] 0.984 | [22] 0.961 | [23] 0.926 | [24] 0.959 | [25] 0.909

ON(Cc1c(F)cccc1Cl)Cc1c(F)cccc1Cl
inactive: [1] 0.985 | [2] 1.01 | [3] 0.997 | [4] 0.978 | [5] 0.951 | [6] 1.02 | [7] 0.979 | [8] 0.989 | [9] 0.986 | [10] 1.01 | [11] 0.986 | [12] 0.816 | [13] 1 | [14] 0.987 | [15] 0.829 | [16] 1.01 | [17] 0.988 | [18] 0.992 | [20] 0.976 | [21] 1.01 | [22] 0.987 | [23] 0.993 | locus YOL006C, strain TOP1, active compounds read low 0.966 | [24] 1.02 | [25] 1 | [26] 0.852

COc1ccccc1NC(=O)Nc1nc(-c2cccnc2)nc2ccccc12
inactive: [1] 1.01 | locus YAL040C, strain CLN3, active compounds read low 1.02 | locus YCL061C, strain MRC1 (second series), active compounds read low 1 | locus YDR363W, strain ESC2, active compounds read low 1.02 | locus YER002W, strain NOP16, active compounds read low 1.04 | [7] 0.993 | locus YGR229C, strain SMI1, active compounds read low 1.01 | [18] 1.01 | [19] 1.02 | locus YNL128W, strain TEP1, active compounds read low 0.998 | locus YNL175C, strain NOP13, active compounds read low 0.977 | locus YNL197C, strain WHI3, active compounds read low 1.01 | locus YNL224C, strain SQS1, active compounds read low 1.01 | locus YOR083W, strain WHI5 (second series), active compounds read low 1.01 | [24] 1.01

COc1ccccc1NC(=O)Nc1nn(C)c2cccc(OC)c12
active: [8] 0.637 | locus YLR113W, strain HOG1, active compounds read low 0.599 | locus YLR403W, strain SFP1, active compounds read low 0.649 | locus YPL256C, strain CLN2, active compounds read low 0.73
inactive: locus YAR019C, strain CDC15, active compounds read low 0.917 | locus YBL105C, strain PKC1, active compounds read low 0.918 | locus YBR135W, strain CKS1, active compounds read low 0.933 | locus YBR136W, strain MEC1, active compounds read low 0.919 | locus YBR160W, strain CDC28, active compounds read low 0.932 | locus YDL017W, strain CDC7, active compounds read low 0.924 | locus YDL028C, strain MPS1, active compounds read low 0.938 | [4] 0.951 | locus YDL108W, strain KIN28, active compounds read low 0.924 | locus YDL132W, strain cdc53, active compounds read low 0.925 | locus YDL214C, strain PRR2, active compounds read low 0.843 | locus YDR052C, strain DBF4, active compounds read low 0.94 | locus YDR054C, strain cdc34, active compounds read low 0.879 | locus YDR226W, strain ADK1, active compounds read low 0.938 | locus YDR477W, strain SNF1, active compounds read low 0.781 | locus YER123W, strain YCK3, active compounds read low 0.811 | locus YER133W, strain GLC7, active compounds read low 0.731 | locus YFL009W, strain cdc4, active compounds read low 0.94 | locus YFL029C, strain CAK1, active compounds read low 0.914 | locus YFR003C, strain YPI1, active compounds read low 0.924 | locus YFR019W, strain FAB1, active compounds read low 0.907 | locus YFR028C, strain CDC14, active compounds read low 0.93 | locus YGR040W, strain KSS1, active compounds read low 0.766 | locus YGR052W, strain FMP48, active compounds read low 0.845 | locus YGR092W, strain DBF2, active compounds read low 0.81 | locus YHR079C, strain IRE1, active compounds read low 0.815 | locus YHR082C, strain KSP1, active compounds read low 0.843 | locus YHR205W, strain SCH9, active compounds read low 0.835 | locus YIL147C, strain SLN1, active compounds read low 0.935 | locus YJL095W, strain BCK1, active compounds read low 0.687 | locus YJL128C, strain PBS2, active compounds read low 0.953 | locus YJL157C, strain FAR1, active compounds read low 0.816 | locus YJR016C, strain ILV3, active compounds read low 0.928 | locus YJR066W, strain TOR1 (second series), active compounds read low 0.794 | locus YJR066W, strain TOR1, active compounds read low 0.775 | locus YKL048C, strain ELM1, active compounds read low 0.93 | locus YKL067W, strain YNK1, active compounds read low 0.866 | locus YKL101W, strain HSL1, active compounds read low 0.855 | locus YKL193C, strain SDS22, active compounds read low 0.914 | locus YKL203C, strain TOR2, active compounds read low 0.776 | locus YLR133W, strain CKI1, active compounds read low 0.818 | locus YML070W, strain DAK1, active compounds read low 0.824 | locus YMR001C, strain CDC5, active compounds read low 0.902 | locus YMR205C, strain PFK2 (second series), active compounds read low 0.863 | locus YMR277W, strain FCP1, active compounds read low 0.918 | locus YNL006W, strain LST8, active compounds read low 0.933 | locus YNL020C, strain ARK1, active compounds read low 0.818 | locus YNL161W, strain CBK1, active compounds read low 0.929 | locus YNL183C, strain NPR1, active compounds read low 0.745 | locus YNL207W, strain RIO2, active compounds read low 0.91 | locus YNL222W, strain SSU72, active compounds read low 0.929 | locus YNL307C, strain MCK1 (second series), active compounds read low 0.827 | locus YOL078W, strain AVO1, active compounds read low 0.914 | locus YOL136C, strain PFK27, active compounds read low 0.81 | locus YOR061W, strain CKA2, active compounds read low 0.866 | locus YOR119C, strain RIO1, active compounds read low 0.8 | locus YOR231W, strain MKK1, active compounds read low 0.734 | locus YOR329C, strain SCD5, active compounds read low 0.933 | locus YPL031C, strain PHO85, active compounds read low 0.724 | locus YPL153C, strain RAD53, active compounds read low 0.742 | locus YPL204W, strain HRR25, active compounds read low 0.719 | locus YPL209C, strain IPL1, active compounds read low 0.943 | locus YPR025C, strain CCL1, active compounds read low 0.926 | locus YPR106W, strain ISR1, active compounds read low 0.916 | locus YPR111W, strain DBF20, active compounds read low 0.919 | strain NNK1, active compounds read low 0.908 | strain TSCII, active compounds read low 0.915
